Measured potencies and affinities stand elsewhere. Calls of active or inactive are those of the source.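 Rule for the calls: active = CTGF level falls with dose and the fitted half-maximal dose is at most twice the top valid dose; inconclusive = flat fit with 30 to 70% drop, or a poor fit; inactive = the rest.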
Assay: CTGF mRNA reduction in DLD1 cells – cell-based, DLD1 colon cancer, RT-qPCR, cherry-pick, dose response (AID 1053122)
Settings: DLD1 CTGF mRNA (YAP1 pathway), 24 h; series mostly up to 26 µM

outcome, inactive:
C[C@@H]1CN([C@H](C)CO)C(=O)CCCn2nncc2CO[C@@H]1CN(C)C(=O)c1cc(-c2ccccc2)on1
Cc1ccc(S(=O)(=O)Nc2ccc3c(c2)CC(=O)N([C@H](C)CO)C[C@@H](C)[C@@H](CN(C)S(=O)(=O)c2ccccc2)O3)cc1
CCCC#Cc1ccc([C@@H]2[C@@H](C#N)N(C(=O)CN3CCOCC3)[C@H]2CO)cc1
CN1C(=O)c2cc(NC(=O)Cc3cccs3)ccc2OC[C@@H]2O[C@@H](CC(=O)NCCc3ccncc3)CC[C@H]21
CC(C)(C)S(=O)N1Cc2cc(C(=O)NCc3ccc4c(c3)OCO4)nc(-c3cccc(-c4cccc(F)c4)c3)c2[C@@H]1CCO (some centres not stated)
COCC(=O)N1CC(=O)N2[C@H](CO)[C@@H](c3ccc(C#CC4CC4)cc3)[C@H]2C1
COc1ccc(S(=O)(=O)Nc2ccc3c(c2)C(=O)N([C@@H](C)CO)C[C@H](C)[C@@H](CN(C)S(=O)(=O)c2ccc(Cl)cc2)OCCCC[C@@H](C)O3)cc1
C[C@@H]1CN([C@@H](C)CO)C(=O)c2ccccc2-c2ccccc2CO[C@@H]1CN(C)S(=O)(=O)c1cn(C)cn1
C[C@H]1CC=CC[C@@H](c2ccc(F)cc2)NC(=O)[C@H](Cc2ccccc2)N(C)C(=O)c2ccccc2O1 (mixture of isomers)
C[C@@H]1CN([C@H](C)CO)C(=O)c2ccccc2-c2ccccc2CO[C@@H]1CN(C)Cc1ccccc1C(F)(F)F
CN1C(=O)c2cc(NS(=O)(=O)c3ccccc3F)ccc2OC[C@@H]2O[C@@H](CC(=O)NC3Cc4ccccc4C3)CC[C@@H]21
COc1ccc([C@H]2C/C=C\C[C@@H](c3ccc4c(c3)OCO4)NC(=O)[C@@H](c3ccccc3)CC(=O)N2)c(OC)c1
CO[C@H]1CN(C)C(=O)c2cc(NC(=O)Nc3ccccc3F)ccc2OC[C@H](C)N(CCC(F)(F)F)C[C@@H]1C
C[C@@H]1CN([C@@H](C)CO)C(=O)c2cccc(NC(=O)c3nc4ccccc4s3)c2O[C@H]1CN(C)C(=O)Nc1ccc2c(c1)OCO2
CO[C@@H]1CN(C)C(=O)c2cc(NS(=O)(=O)c3ccccc3C)ccc2OC[C@@H](C)N(S(=O)(=O)c2ccccc2)C[C@H]1C
COc1ccc2c3c([nH]c2c1)[C@H](CO)NCC31CCN(C(=O)Cc2cccnc2)CC1
CC(=O)N1CCCCN2[C@@H](CO)[C@H](c3ccc(-c4ccccc4)cc3)[C@@H]2C1
Cc1ccccc1-c1ccc([C@H]2[C@@H](CO)N3CCCCN(S(=O)(=O)Cc4ccccc4)C[C@@H]23)cc1
CCNC(=O)c1cc2c(c(-c3cccc(-c4ccccc4F)c3)n1)[C@@H](CCO)N(C(=O)CC1CC1)C2
CC(C)NC(=O)N[C@@H]1CC[C@H](CC(=O)NCCCN(C)C)O[C@@H]1CO
CCC(=O)N1C[C@H](C)[C@@H](OC)CN(C)C(=O)c2cc(NC(=O)Nc3ccc(Cl)cc3)ccc2OC[C@@H]1C
C[C@@H]1CN([C@@H](C)CO)C(=O)c2ccccc2-c2ccccc2CO[C@H]1CN(C)C(=O)Nc1ccc(-c2ccccc2)cc1
CS(=O)(=O)N1CC(=O)N2[C@H](C1)[C@@H](c1ccc(C#Cc3ccc(F)cc3)cc1)[C@@H]2CO
O=C(Nc1ccc2c(c1)[C@H]1C[C@@H](CC(=O)N3CCc4ccccc4C3)O[C@H](CO)[C@H]1O2)c1ccc2c(c1)OCO2
Cc1ccc(S(=O)(=O)N2CC[C@@H]3[C@H]2c2cc(-c4cccc(C(=O)N(C)C)c4)ccc2N[C@@H]3CO)cc1
O=C([C@H]1[C@H](CO)[C@H]2Cn3c(ccc(-c4ccc(F)cc4)c3=O)[C@H]2N1Cc1cocn1)N1CCCCC1
COc1ccccc1C(=O)Nc1ccc2c(c1)C(=O)N(C)C[C@H](OC)[C@@H](C)CN(C(C)=O)[C@@H](C)CO2
